In all, about 4,800 compounds went through this assay and about 410 (8.5%) showed an effect of 50% or more. Shown is part of a subset that was picked to be rich in strong results.
Test system: Plasmodium falciparum
Experiment: Confirmatory screen in NF54 pLDH assay, in single point, at 2uM, 72h
Format: functional, Erythrocyte
Conditions: timepoint 72 hour

Structure (SMILES)	% Inhibition [%]
Cc1cccc(Nc2nc(-c3cnc(N4CCN(C)CC4)nc3C)cc(=O)[nH]2)c1	4
C[C@H]1CN(Cc2ccccc2)CC2(CCN(C(=O)N(C)C)CC2)O1	10
COc1cccc(CNCc2ccc3c(c2)OCO3)c1OCc1ccc(Cl)cc1Cl	10
Nc1nc(-c2ccccc2)c2cc3c(nn12)C[C@H](c1ccc(F)cc1)CC3=O	-6
CCN(C(=O)[C@H]1CCOC1)c1ccc(C(F)(F)F)cc1	5
CCN(CC)c1ccc(C(=O)C(F)(F)F)c(O)c1	0
CCn1cnc2c(N3CCC[C@H](c4ccncc4)C3)ncnc21	77
Cc1nn2c(-c3ccc(-c4ccccc4)cc3)ccnc2c1Br	9
Cc1cc(C)n(-c2ccc(N3CC4CCC3C4)nc2)n1 (stereo unspecified)	-2
O=C1CCCN1c1ccc(-c2csc(C3CC3)n2)cc1	-12
CCOc1ccc(CN2CC[C@H](Nc3ncccn3)[C@@H](O)C2)cc1Cl	-18
Clc1cccc(-c2c[nH]c([C@@H]3COCCN3C3CCOCC3)n2)c1	-16
CC(C)(C)CC(C)(C)NC(=O)c1ccc2nc(N3C(=O)CCC3=O)sc2c1	9
Cc1cc(F)c(C(=O)Nc2nc(-c3cnn(C)c3)cs2)cc1F	-4
O=C1c2ccccc2C(c2ccc(NC(=O)c3cccc4ccccc34)cc2)(c2ccc(NC(=O)c3cccc4ccccc34)cc2)c2ccccc21	42
Cc1cc(NC(=O)[C@@H](c2ccccc2)N2CCCCC2=O)sn1	1
CCN(C[C@H]1CCCO1)C(=O)c1cnc(Cc2ccccc2)s1	-15
O=S(=O)(c1cccnc1)N(CC1CCCCC1)c1cnccn1	10
O=S1(=O)c2ccccc2N=NN1Cc1ccc(Cl)cc1	-19
COc1ccc(-c2nccn3cc(C(=O)N4CCCCCC4)nc23)cc1	4
COc1cccc(CNCCN2CCOCC2)c1OCc1ccc(Cl)cc1Cl	11
O=C(CN1C(=O)COc2cc(Br)ccc21)Nc1cccc2ccccc12	9

Structure (SMILES)	% Inhibition [%]
Cn1c(=O)c2sc(N3CCCC3)nc2n(CC(=O)NC2CCCC2)c1=O	4
O=C1c2ccccc2N[C@]2(C(=O)Nc3ccccc32)N1c1ccc2c(c1)OCO2	-25
CNc1nc(Nc2ccc3c(c2)OCCO3)nc2ccccc12	103
COc1cccc(NC(=O)Cn2c(=O)n(C)c(=O)c3sc(N4CCCC4)nc32)c1	1
CCc1nn(C)cc1CN(Cc1cccc(O)c1)C1CCC(O)CC1 (stereo unspecified)	-8
CN([C@H]1CCc2nn(CC3CC3)c(=O)n2CC1)S(=O)(=O)c1ccccc1C(F)(F)F	1
Clc1ccc(-c2noc(C3CNC3)n2)cc1	15
Cc1ccc(S(=O)(=O)c2c(NS(=O)(=O)c3ccc(F)cc3)n(CCc3ccccc3)c3nc4ccccc4nc23)cc1	103
Cc1ccc(C)c(NC(=O)CC(=O)O)c1	-8
O=C1C2ON(c3ccccc3)C(c3ccncc3)C2C(=O)N1c1ccc2ccccc2c1 (stereo unspecified)	8
Cc1cc(F)ccc1NC(=O)Cn1nc(C2CC2)c2c(C(F)F)cc(=O)[nH]c21	9
CNc1nc(NCCc2ccccc2)nc2ccccc12	92
CCc1cccc(NC(=O)Cn2ccc3ccc(-c4nnc(C)o4)cc32)c1	89
COc1ccc(CCNC(=O)CCCC(=O)NCc2ccccc2)cc1OC	-14
COc1ccc(Cl)cc1C(=O)Nc1cc(C2CC2)nn1-c1nc(C)cc(=O)[nH]1	72
COc1cccc(CNC(=O)Cn2c(=O)n(C)c(=O)c3c2c(-c2ccccc2)cn3C)c1OC	-10
Brc1cc(Br)c2nc(-c3ccc(C4CCCCC4)cc3)ccc2c1	12
O=C(Nc1cc(N2CCCS2(=O)=O)ccc1O)c1cccc(Oc2cccc(C(F)(F)F)c2)c1	97
O=C(Nc1ccc(N2CCCCCC2)cc1C(=O)O)c1ccc(Cl)cc1	9
N#CCc1ncc(CCN2C(=O)c3ccccc3C2=O)s1	7
CCn1ccnc1C(=O)Nc1ccc(OC)nc1	7
O=S(=O)(Cc1ccccc1)N1CCC2(CCCCC2)C1	6

Structure (SMILES)	% Inhibition [%]
Cc1cc(C(=O)NCc2nc3ccccc3s2)c(C)o1	7
CCc1c(C(=O)NCc2ccc(CN3CC(C)OC(C)C3)cc2)[nH]c(C)c1C(C)=O (stereo unspecified)	-27
Cc1nscc1C(=O)Nc1cccc(OCCN2CCCC2)c1	-15
O=C(O[C@@H](c1ccccc1)N1C(=O)C(C(F)(F)F)(C(F)(F)F)c2ccccc21)C(C(F)(F)F)C(F)(F)F	12
CC[C@H]1Cn2c(C(=O)NC3CCCC3)cc3c(Cl)ccc(c32)O1	-11
COc1cc(OC)nc(-n2nc(C)cc2C(=O)Nc2ccc(Cl)cc2)n1	18
Cc1cc(C(=O)N[C@@H](C)c2nnc3n2CCCCC3)c(C)s1	3
Cc1c(C)n(C[C@H](O)Cn2c(C(F)(F)F)nc3ccccc32)c2c(Cl)cccc12	-15
C[C@@H](C(=O)N1CCN(C/C=C/c2ccccc2)CC1)N1Cc2ccccc2C1=O	0
COCc1cc2nn(CC(=O)Nc3ccc(F)cc3)c(=O)n2c(-c2ccccc2)n1	-27
CN(Cc1nccn1C)C(=O)c1cc2ccccc2[nH]1	15
Cc1ccc(C(=O)N2CCCC23CCC3)nn1	-9
CCOc1cc(Cl)ccc1C(=O)NC1CCN(C[C@H]2CCOC2)CC1	5
COc1ccc(CCNC(=O)c2cc3c(=O)[nH]c(C)cn3n2)cc1OC	8
CCCN1CCN(S(=O)(=O)c2cccc3nonc23)CC1	11
C[C@H](C(=O)NCC1CCN(Cc2ccccc2F)CC1)C1CCOCC1	3
CCc1ccc(NC(=O)c2sc3nc(C)c(C(=O)Nc4ccc(C)cc4C)c(-c4ccccc4Cl)c3c2N)cc1	5
O=C1[C@@H]2C[C@@H](CN2C(=O)c2cncnc2)Oc2ccccc2N1Cc1cccnc1	6
CCCN(CCC)CCN1C(=O)[C@@H]2C(C(=O)Nc3cc(Cl)cc(Cl)c3)[C@@H]3C=C[C@]2(O3)C1C(=O)NC1CCCCC1 (stereo partly specified)	50
C[C@@H]1C[C@@H](Nc2ccccc2)c2ccccc2N1C(=O)COc1ccc(Br)cc1	10
O=c1[nH]c(=O)n(Cc2cc(Cl)cc3c2OCOC3)cc1Cl	12
COc1ccccc1CNCCNC(=O)c1ccncc1	9

Structure (SMILES)	% Inhibition [%]
CCn1nccc1CN(C)C(=O)c1cc(S(=O)(=O)N(C)C)c(Cl)cc1Cl	-10
CCN1C(=O)Cc2cc(NS(=O)(=O)Cc3ccccc3)ccc21	12
COc1cccc(CCc2ccccc2OC[C@H](CN(C)C)OC(=O)CCC(=O)O)c1	-5
C[C@@H](CNc1nc(-c2ccccc2)nc2nc(-c3ccc(Cl)cc3)oc12)N1CCCCC1	76
COc1cc2c(cc1OC)CN(C(=O)c1cccc(N3C(=O)C(C)(C)CS3(=O)=O)c1)CC2	3
Cc1cnc(NC(=O)c2ccc3ncoc3c2)c(Br)c1	15
CCOc1ccc(Nc2c3ccccc3nc3ccccc23)cc1	96
c1ccc(C(c2ccccc2)N2CCN(c3nn4cnnc4c4ccccc34)CC2)cc1	65
CC[n+]1c(/C=C/N(C)c2ccccc2)oc2ccccc21	76
CC(C)(C)C1CC(NC(=O)C2CC=CC2)CCO1 (stereo unspecified)	-1
Cc1cc(NC(=O)c2ccccn2)n(-c2nc3ccccc3o2)n1	93
COc1cc(NC(=O)N2CC(c3noc(-c4ccccc4)n3)C2)cc(OC)c1OC	3
COc1ccc(C(=O)n2nc(Nc3ccccc3Cl)cc2Nc2ccccc2Cl)cc1	12
COc1ccc(C2=NC3=S(N2c2ccccc2)N(C(C)=O)C(C(Cl)(Cl)Cl)N3c2ccccc2)cc1 (stereo unspecified)	13
O=C(Nc1ccncc1)c1nc(N2CCCC2)ncc1Br	-9
N#CCC(=O)NC1CCC(CC2CCC(NC(=O)CC#N)CC2)CC1 (stereo unspecified)	-2
Cn1cc(CN2CCC(C(=O)NCCCN3CCCCC3)CC2)c2cc(Cl)ccc21	-8
COc1cccc(N2CCN(C(=O)c3cn4cc(-c5ccc(Cl)cc5)ccc4n3)CC2)c1	2
Cc1ccccc1Cn1cnc2c1c(=O)n(C1CCCCC1)c(=O)n2-c1ccccc1Cl	82
Cc1ccc(C)c(-c2nc(Cn3c(=O)c4c(C)cc(C)nc4n(C)c3=O)c(C)o2)c1	3
CC(=O)N[C@H]1CCc2nc(N)sc2C1	13
COc1ccc(N2CCN(C(=O)c3ccc(F)cc3)[C@@H](C)C2=O)cc1	11

Structure (SMILES)	% Inhibition [%]
O=C1C2CC=CCC2C(=O)N1CNc1ccc(Cl)cc1 (stereo unspecified)	-9
Cc1c(C(=O)NC2CC2)cc(-c2ccccc2)n1C	6
C[C@@H](C(=O)Nc1ncc[nH]1)c1ccc2c(c1)[nH]c1ccc(Cl)cc12	16
CC(=O)c1cccc(NC(=O)c2nonc2C)c1	-11
Cc1ccc(O)c(CNCC2(c3ccccc3Cl)CCOCC2)n1	98
O=C(NC1CCN(Cc2ccccc2)CC1)c1cn[nH]c1-c1ccccc1	6
NC(=O)C1CCN(CCC(=O)N2CCc3cc4ccc3[C@@H]2c2cccc(c2)OCCCNC(=O)c2cc(ccc2O)O4)CC1	93
CCOc1cc(CNC2CCCCC2)cc(Cl)c1OCc1ccc(C)cc1	-4
COc1ccc(NC(=O)C2=NN(CC(=O)Nc3cccc(OC)c3)C(=O)CC2)cc1	-4
O=c1ccn2c(n1)O[C@H]1[C@H](OC3CCCCO3)[C@@H](COC3CCCCO3)O[C@H]12 (stereo partly specified)	-17
CC(C)CC[C@@H](CCNC1CCN(C)CC1)c1ccc(Cl)cc1	83
C[C@@H](NC(=O)Nc1ccc(Cl)c(Cl)c1)C(=O)O	10
O=C(NC[C@H]1CCCO1)c1cc(C(=O)C2CC2)c[nH]1	-8
Cc1ccc(C(=O)N2CC(C)CC(C)C2)cc1NCc1ncc[nH]1 (stereo unspecified)	8
COc1ccc(CNC(=O)c2ccc(N3C(=O)[C@@H]4Cc5c([nH]c6ccccc56)C(c5cccc(OC)c5)N4C3=O)cc2)cc1 (stereo partly specified)	32
Cc1cc(CCC(=O)Nc2nnn[nH]2)ccc1Br	10
O=S(=O)(c1cccc(F)c1)c1cnc2c(F)cccc2c1-c1cccc(F)c1	-3
Cc1nn(C)c(N)c1C(=O)N(C1CCC1)C1CCC1	-16

Reference: ChEMBL document CHEMBL4888484, “Replenishing the malaria drug discovery pipeline: Screening and hit evaluation of the MMV Hit Generation Library 1 (HGL1) against asexual blood stage Plasmodium falciparum ,using a nano luciferase reporter read-out” (2022)
